Laboratory results taken from PubChem BioAssay.
Entries with a potency or affinity are not part of this list. Activity calls are given as the source filed them. No cut-off is given here; in the data, nearly all actives have IC50 up to about 0.91 µM.

Target: Calcium-dependent protein kinase 4 (Plasmodium falciparum (isolate 3D7)) (UniProt Q8IBS5)
Experiment: PfCDPK4 kinase inhibitors, biochemical, TCAMS library (AID 1159588)
Conditions: recombinant PfCDPK4, Kinase-Glo ATP depletion luminescence

Sequence of Calcium-dependent protein kinase 4 (Plasmodium falciparum (isolate 3D7)) (Q8IBS5 whole entry, looked up): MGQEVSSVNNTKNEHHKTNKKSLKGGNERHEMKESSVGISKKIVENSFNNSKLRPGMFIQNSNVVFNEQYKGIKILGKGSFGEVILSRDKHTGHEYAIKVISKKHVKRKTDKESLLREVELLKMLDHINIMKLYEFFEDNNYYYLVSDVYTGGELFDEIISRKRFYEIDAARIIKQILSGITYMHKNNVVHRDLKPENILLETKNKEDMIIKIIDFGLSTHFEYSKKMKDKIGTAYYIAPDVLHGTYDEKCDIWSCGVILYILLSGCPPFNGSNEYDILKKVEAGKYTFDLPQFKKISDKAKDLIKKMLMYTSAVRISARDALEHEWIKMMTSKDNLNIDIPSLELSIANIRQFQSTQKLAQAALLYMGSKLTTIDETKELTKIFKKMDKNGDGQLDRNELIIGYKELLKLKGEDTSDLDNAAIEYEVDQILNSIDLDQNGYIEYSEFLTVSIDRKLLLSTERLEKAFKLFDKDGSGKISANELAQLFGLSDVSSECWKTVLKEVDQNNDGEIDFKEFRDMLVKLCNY

Row | Structure (SMILES) | outcome
1 | CC(=O)Nc1ccc(C(=O)Nc2cccc(-c3csc(-c4nc5ccccc5[nH]4)c3)c2)cn1 | inactive
2 | c1nc2nc3c(c(Nc4ccc5c(c4)CCC5)n2n1)CCC3 | inactive
3 | Cc1cc(N)c2cc(NC(=O)c3cc(C(F)(F)F)cc(C(F)(F)F)c3)ccc2n1 | inactive
4 | Oc1cc2c(cc1CN1CCN(Cc3ccccc3F)CC1)CCC2 | inactive
5 | COc1ccc(Cc2c(C)nc3nc(N)nc(N)c3c2C)cc1 | inactive
6 | COCCn1c(-c2nc(-c3ccc(F)cc3)cnc2N)nc2ccccc21 | inactive
7 | Cc1[nH]c(C)c(-c2ccc(OCCOc3ccc(C(F)(F)F)cn3)cc2)c(=O)c1Br | inactive
8 | COc1cccc(OC)c1C(=O)Nc1cccc(-c2nn3ccccc3c2-c2ccnc(Nc3cccc(F)c3)n2)c1 | inactive
9 | Cc1cnc2ccc(NS(=O)(=O)c3ccc4c(Cl)cccc4c3)cc2c1N1CCNCC1 | inactive
10 | Cc1c(S(=O)(=O)Nc2cccc(CCN3CCCCC3CCN3CCCC3)c2)sc2ccc(Cl)cc12 (centres undefined) | inactive
11 | COc1cccc(Cc2c(C)nc3nc(N)nc(N)c3c2C)c1 | inactive
12 | COc1ccc(-c2cccc(NC(=O)c3cccc(Cl)c3)c2)cc1CN(C)CCN(C)C | inactive
13 | O=C(/C=C/c1ccc(Cl)c(Cl)c1)NCCCCCN1CCC(CCNC(=O)C2(c3ccc(Cl)cc3)CC2)CC1 | inactive
14 | O=C(C=Cc1ccc(Cl)c(Cl)c1)NCCCCCN1CCC(CCCNC(=O)[C@@H]2C[C@H]2c2ccccc2)CC1 | inactive
15 | N#Cc1cccc(C(=O)Nc2cccc(-c3ccc(CN4CCCC4)cc3)c2)c1 | inactive
16 | CN1CCN(c2nsc3ccc(-c4ccc(NC(=O)Nc5cc(C(F)(F)F)ccc5F)cc4)cc23)CC1 | inactive
17 | NC(=O)c1ccsc1NC(=O)CNC(c1ccc(F)cc1)c1cccs1 (centres undefined) | inactive
18 | CC(C)Nc1nc(NCCc2cnc[nH]2)nc(Nc2ccc(Oc3ccccc3)cc2)n1 | inactive
19 | c1ccc(-c2cc(NCCCCNc3cc(-c4ccccc4)nc4ccccc34)c3ccccc3n2)cc1 | inactive
20 | CCOC(=O)c1c(C)n(-c2ccccc2)c2ccc(O)cc12 | inactive

Row | Structure (SMILES) | outcome
21 | CC(C)Nc1nc(NCCc2cnc[nH]2)nc(NCc2cccc3ccccc23)n1 | inactive
22 | CCc1cn2c3c(cc(C(=O)N[C@@H](Cc4ccccc4)[C@H](O)CNC4CC4)cc13)N(CC)S(=O)(=O)CC2 | inactive
23 | Fc1ccc2nc(-c3ccc(-c4ccc(CNCCc5cccnc5)cc4)s3)[nH]c2c1 | inactive
24 | COc1cc(Cc2cnc(N)nc2N)cc(OC)c1OCCCCC(=O)O | inactive
25 | O=C(N[C@H]1CCN(Cc2ccc(OC3CCN(Cc4ccccc4)CC3)c(Br)c2)C1)c1ccc(Cl)c(Cl)c1 | inactive
26 | O=C(NCC1CCN(C/C=C/c2ccccc2)CC1)Nc1ccc(Oc2ccccc2)cc1 | inactive
27 | COc1cccc2cc(C(=O)N[C@@H](CC(C)C)C(=O)N[C@H](/C=N/N(C)C(=O)OC(C)(C)C)CC(=O)OC(C)(C)C)oc12 | inactive
28 | CN1CCC(c2cc3c(cc2Br)CCN3C(=O)Nc2ccc(-c3ccncc3)c(Cl)c2)CC1 | inactive
29 | Cc1[nH]nc2cc(Nc3ccnc(Nc4ccc(CN5CCOCC5)cc4)n3)ccc12 | inactive
30 | CCC(C)NC(=O)CN1CN(c2ccccc2)C2(CCN(C(=O)c3ccc(C(C)(C)C)cc3)CC2)C1=O (centres undefined) | inactive
31 | c1ccc(-c2nc(Nc3nc4ccccc4[nH]3)[nH]c2-c2ccccc2)cc1 | inactive
32 | Cc1ccc2c(c1[N+](=O)[O-])N=NCC2Oc1ccccc1 (centres undefined) | inactive
33 | COc1ccc(-c2cnc3[nH]cc(-c4ccc(C(=O)O)cc4)c3c2)cn1 | inactive
34 | c1ccc(CCNCc2ccc(-c3cccc(-c4nc5ccccc5[nH]4)c3)cc2)nc1 | inactive
35 | O=C(Nc1ccc(-c2cccc(-c3nc4ccccc4[nH]3)c2)cc1)Nc1ccsc1 | inactive
36 | COc1ccc2ncc(C#N)c(CCN3C[C@H](CNCc4ccccc4)[C@H](O)C3)c2n1 | inactive
37 | Oc1ccc2c(CNCCc3ccccc3)c(O)ccc2c1CNCCc1ccccc1 | inactive
38 | NC1=NC(c2ccccc2)N(OCc2ccccc2)C(N)=N1 (centres undefined) | inactive
39 | O=C(Nc1ccc2c(c1)CCN2C1CCN(Cc2ccc(F)cc2Cl)C1)c1ccco1 (centres undefined) | inactive
